Measurements from PubChem BioAssay (Tox21).
Results filed as inconclusive are left out. Values without a mark were called inactive. The source made the active and inactive calls. The call rests on the fitted dose curve; in most records, active means well fitted activation curve with a large enough effect in the signal ratio in the repeat runs (not every such curve was filed as active); inconclusive means weak or mixed curves, or effect the other way; inactive means flat fitted curve, though single readings scatter; the % refers to the signal ratio.

assay: qHTS assay to identify small molecule agonists of the endoplasmic reticulum stress response signaling pathway (AID 1159516); conditions: ESRE-bla HeLa, ER stress beta-lactamase reporter, 5 h; series mostly up to 61 µM
Text: National Center for Advancing Translational Sciences [NCATS]
NIH Chemical Genomics Center [NCGC]
U.S. Environmental Protection Agency [EPA]
National Institutes of Environmental Health Sciences [NIEHS]
National Toxicology Program [NTP]
U.S. Food and Drug Administration [FDA]
Endoplasmic Reticulum (ER) plays an important role in cellular signaling, protein folding/maturation, stress response, lipid biosynthesis, calcium storage and release etc. Under stress conditions, proteins in ER misfold or unfold, and leading to the expression of ER stress responsive genes. ER stress has been associated with a variety of pathophysiological conditions such as cancer, inflammation, neurodegenerative diseases, diabetes, ischemic heart disease etc. To identify the compounds that induce ER stress response, an ER stress reporter cell line, CellSensor ESRE-bla HeLa (Life Technologies, Carlsbad, CA) containing a beta-lactamase reporter gene under control of the Endoplasmic reticulum Stress Response Element (ESRE) was used to screen Tox21 10K compound library.
Tox21 Assay Protocol Summary:
ESRE-bla HeLa cells were dispensed at 1,500 cells/6 uL of assay medium per well into black wall/clear-bottom 1536-well plates using a Multidrop Combi (ThermoFisher Scientific, Waltham, MA) dispenser. After the assay plates were incubated at 37 C and 5% CO2 for an overnight, 23 nL of compounds dissolved in DMSO, positive controls or DMSO only was transferred to the assay plate by a Pintool station (Kalypsys, San Diego, CA). The assay plates were incubated at 37 C and 5% CO2 for 5 hr. One uL of LiveBLAzer B/G FRET substrate (Life Technologies) was added using a Flying Reagent Dispenser (Aurora Discovery, San Diego, CA) and the plates were incubated at room temperature for 2 hr. Fluorescence intensity (405 nm excitation, 460 nm and 530 nm emissions) was measured using an Envision plate reader (PerkinElmer, Shelton, CT).
On the % scale 0 is the no-effect control and ±100 the full control effect.

SMILES | outcome | activation
CC(=O)OCC(CCn1cnc2cnc(N)nc21)COC(C)=O | inactive | 
CCOC(=O)c1cccc(N)c1 | inactive | 
CC1(C)CO[C@@H](CC(=O)O)CN1 | inactive | 
C=C(C)CS(=O)(=O)O | inactive | 
Cc1c(O)cccc1O | inactive | 
CCC(C)S (stereo not given) |  | 2.07% [at 3.11 µM]
Cc1cccn2c(=O)c(-c3nnn[nH]3)cnc12 | inactive | 
COCCCOCCCOC | inactive | 
FC1(F)C(F)(F)C(F)(F)C2(F)C(F)(F)C(F)(F)C(F)(F)C(F)(F)C2(F)C1(F)F (stereo not given) | inactive | 
CCCCCCCCCCCCCC=O |  | -3.51% [at 6.95 µM]
COC(=O)c1ccc(C)cc1C1=NC(C)(C(C)C)C(=O)N1 (stereo not given) | inactive | 
COc1ccc(CCN(C)CCCC(C#N)(c2cc(OC)c(OC)c(OC)c2)C(C)C)cc1OC (stereo not given) | inactive | 
Brc1c(NC2=NCCN2)ccc2nccnc12 | inactive | 
O=C(O)COc1nn(Cc2ccccc2)c2ccccc12 | inactive | 
CCc1cccc2c(CCO)c[nH]c12 | inactive | 
CCN1CCC[C@H]1CNC(=O)c1cc(S(N)(=O)=O)ccc1OC | inactive | 
CCO[Si](CCC1CCC2OC2C1)(OCC)OCC (stereo not given) | inactive | 
CCN1CCC[C@H]1CNC(=O)c1c(O)c(Cl)cc(Cl)c1OC | inactive | 
O=[N+]([O-])c1ccc(F)cc1F | inactive | 
CO[Si](CCCOCC1CO1)(OC)OC (stereo not given) | inactive | 

SMILES | outcome | activation
O=C1OC(=O)C2CCCCC12 (stereo not given) | inactive | 
Cc1cc2c(cc1S(N)(=O)=O)S(=O)(=O)CCC2 | inactive | 
COCCc1ccc(OCC(O)CNC(C)C)cc1 (stereo not given) | inactive | 
NC(CSCC(=O)O)C(=O)O (stereo not given) | inactive | 
CN1C(=O)N(C)C(O)C1O (stereo not given) | inactive | 
NC(=O)c1ccc([N+](=O)[O-])cc1 | inactive | 
NS(=O)(=O)c1cc2c(cc1Cl)NC(C1CC3C=CC1C3)NS2(=O)=O (stereo not given) | inactive | 
Nc1c2c(nc3ccccc13)CCCC2O (stereo not given) | inactive | 
O=C1CCCC(=O)C1 | inactive | 
Cc1cc(O)cc2c1O[C@](C)(CCC[C@H](C)CCC[C@H](C)CCCC(C)C)CC2 | inactive | 
CC1(C)C(O)C(C)(C)C1O (stereo not given) | inactive | 
CS(=O)(=O)O | inactive | 
NS(=O)(=O)c1ccc(C(=O)O)cc1 | inactive | 
C=C(C)C(=O)OCCCCCCCC(C)C | inactive | 
C[N+](C)(C)CC(O)CC(=O)[O-] (stereo not given) | inactive | 
CN1N=C(C(N)=O)CCC1=O | inactive | 
C=C1CC[C@H]2C[C@@H]1C2(C)C | inactive | 
CC(C)(C)NCCNC(C)(C)C | inactive | 
Nc1ccc(S(=O)(=O)Nc2ccnn2-c2ccccc2)cc1 | inactive | 
Nc1ccccc1S(=O)(=O)O | inactive | 
